Consider 15 compounds from PubChem BioAssay.

In one experiment the target is Albumin (Bos taurus) (UniProt P02769). In words: bovine serum albumin binders on microarray, profiling panel, artefact control for SMM control protein annotation, biochemical, small-molecule microarray, Alexa647 label, 635/667 nm fluorescence (AID 1118).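 Note: score merges 667 nm emission intensity and signal-to-noise per printed compound spot.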 The following applies: BSA-A647 binding, fluorescence 635 nm, higher = more signal.
Experiment [1] in a line: small-molecule microarray binders of probe aXIP, primary screen, biochemical, NeuroSMM set, 635/667 nm fluorescence (AID 1119).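 Note: probe is the protein aXip251-270 applied at 1 µg/mL to compound-printed slides; binding of probe to printed compounds measured as 667 nm fluorescence plus signal to noise.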 Conditions: higher = more signal, called active from +8 up or from −8 down.
Experiment [2] in a line: small-molecule binders of probe aNOTCH3, primary screen, biochemical, small-molecule microarray, 635/667 nm fluorescence (AID 1120).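 Note: probe is a biotin-tagged antibody raised against NOTCH3 rather than NOTCH3 protein; score merges spot fluorescence near 667 nm with spot signal to noise.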 The following applies: higher = more signal.
Experiment [3] is described as follows: small-molecule binders of probe aNOTCH2, primary screen, biochemical, small-molecule microarray, 635/667 nm fluorescence (AID 1121).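 Note: score merges feature fluorescence read at 667 nm with its signal to noise.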 Conditions: higher = more signal.
Experiment [4] has as its target Carbonic anhydrase 2 (Homo sapiens) (UniProt P00918). In words: CAII small-molecule binders, profiling panel, biochemical, small-molecule microarray, Alexa647-labelled CAII (AID 1122). Conditions: CAII-A647 binding fluorescence, higher = more signal.
Experiment [5] is described as follows: COS7 lysate on small-molecule microarray, probe aHis, 635 nm (AID 1123).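 Note: z-score combines 667nm fluorescence intensity with signal-to-noise per printed compound spot.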 Conditions: COS7 cell lysate, fluorescence, higher = more signal.
A short description of experiment [6]: compound binding in COS7 lysate, probe aLAP1, primary screen, cell lysate, small-molecule microarray (AID 1124).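 Note: lysate comes from COS7 cells expressing LAP1 and is applied at 0.3 µg/mL; score merges spot fluorescence near 667 nm with signal-to-noise over triplicate slides.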 Conditions: probe aLAP1, fluorescence, higher = more signal.
The subject of a further experiment is Sam68 (KHDRBS1). In words: Sam68 small-molecule binders, primary screen, biochemical, small-molecule microarray, 635 nm fluorescence (AID 1125).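 Note: score merges 667 nm channel intensity with signal to noise over triplicate slides.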 Conditions: small-molecule microarray binding, higher = more signal.
Experiment [7] deals with Chordin-like protein 2 (CHRDL2). Nature of the experiment: CHRDL2 small-molecule binders, primary screen, biochemical, small-molecule microarray, 635 nm fluorescence (AID 1126).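 Note: printed compound slides probed with Chrdl2 protein at 4 µg/mL for 1 h at 4 C; score merges 667 nm emission intensity with signal to noise over three replicate slides.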 Conditions: small-molecule microarray binding, fluorescence 635 nm; higher = more signal.
For experiment [8], the target named is Concanavalin-A (Canavalia ensiformis) (UniProt P02866). In words: ConA small-molecule binders, primary screen, artefact control for SMM control protein annotation, biochemical, small-molecule microarray, Alexa647 label, 635 nm (AID 1127).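 Note: z combines 667 nm emission intensity with signal-to-noise across three replicate slides.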 The following applies: ConA-A647 binding fluorescence, higher = more signal.

The source made the active and inactive calls.

Chain of Concanavalin-A (Canavalia ensiformis) (P02866 whole entry, looked up): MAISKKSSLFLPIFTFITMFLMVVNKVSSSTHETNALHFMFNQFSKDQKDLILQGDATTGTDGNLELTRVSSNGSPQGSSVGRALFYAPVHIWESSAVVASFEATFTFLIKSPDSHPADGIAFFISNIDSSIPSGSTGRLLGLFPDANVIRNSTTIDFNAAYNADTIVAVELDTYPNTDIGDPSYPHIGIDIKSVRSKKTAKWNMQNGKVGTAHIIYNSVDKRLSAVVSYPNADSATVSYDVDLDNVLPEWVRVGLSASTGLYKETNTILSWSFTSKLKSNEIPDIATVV
Chain of Albumin (Bos taurus) (P02769 whole entry, looked up): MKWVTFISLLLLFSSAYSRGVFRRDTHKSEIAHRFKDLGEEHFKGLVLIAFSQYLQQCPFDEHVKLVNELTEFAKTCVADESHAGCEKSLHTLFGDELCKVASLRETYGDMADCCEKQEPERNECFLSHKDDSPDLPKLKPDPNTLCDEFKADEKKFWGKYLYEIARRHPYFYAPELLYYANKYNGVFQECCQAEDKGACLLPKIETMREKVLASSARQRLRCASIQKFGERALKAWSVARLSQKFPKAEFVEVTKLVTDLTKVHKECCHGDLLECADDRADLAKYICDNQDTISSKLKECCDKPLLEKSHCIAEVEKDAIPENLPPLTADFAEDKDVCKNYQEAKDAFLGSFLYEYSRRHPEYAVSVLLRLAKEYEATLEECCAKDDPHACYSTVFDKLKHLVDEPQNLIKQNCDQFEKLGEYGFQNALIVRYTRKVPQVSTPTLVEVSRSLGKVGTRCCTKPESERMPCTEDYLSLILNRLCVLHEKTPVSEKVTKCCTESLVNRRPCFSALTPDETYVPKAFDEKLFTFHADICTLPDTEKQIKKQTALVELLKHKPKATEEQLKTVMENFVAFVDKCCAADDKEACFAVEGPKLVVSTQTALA

As to `COc1ccc([Si](C)(C)[C@H]2[C@H](CC(=O)N3Cc4ccccc4C[C@H]3CO)O[C@@]3(C(=O)N(C)c4c(Br)cc(C)cc43)[C@@H]2C)cc1`, the composite z-score with Albumin (Bos taurus) was 0.238; in [2] it was 0.0643; in experiment [3], -0.164; in [4], 0.0971; in experiment [5] it was 0.787; in experiment [6], 0.152. The composite z-score with Sam68 (KHDRBS1) was found to be 1.1; in [7] it was 0.7; in [8] it was 1.06. The composite Z-score in experiment [1] is 0.298 (inactive).

Consider `COCCCN1C(=O)[C@@]2(c3ccc([N+](=O)[O-])cc3)CC(=O)N(CC34CC5CC(CC(C5)C3)C4)[C@@H]2c2ccc(CO)cc21`, for which the composite z-score was -0.0098 with Albumin (Bos taurus); -0.101 in [2]; -0.0666 in experiment [3]; 0.48 in experiment [4]; 0.373 in experiment [5]; 0.991 in experiment [6]. Moreover, the values for the composite z-score (in the experiment with Sam68 (KHDRBS1); in [7]; in experiment [8]) were 0.229, -0.0444 and 0.728, respectively. The composite Z-score in experiment [1] was 0.208 (inactive).

As for `COCC(=C=CC[C@H](O)c1ccccc1OCCO)C[C@H](O)COCc1ccccc1`, the composite z-score in the experiment with Albumin (Bos taurus) was 0.816; in [2], 0.304; in [3], -0.148; in [4] it was 0.505; in [5], 2.08; in experiment [6], 1.81. Also, the composite z-score was determined as 1.14 with Sam68 (KHDRBS1), 0.0973 in experiment [7] and 0.245 in experiment [8]. Also, in experiment [1], the composite Z-score is 0.0117 (inactive).

Turning to `CO[C@H]1O[C@H](CO)[C@@H](OC(=O)Nc2ccc3c(c2)OCO3)[C@H](OC(=O)Nc2ccccc2-c2ccccc2)[C@H]1OC(=O)Nc1ccccc1-c1ccccc1`, the composite z-score with Albumin (Bos taurus) amounted to 0.287; in experiment [2], 0.214; in [3], 0.084; in experiment [4] it was 0.687; in experiment [5], 2.27; in experiment [6] it was 0.869. In addition, the composite z-score in the experiment on Sam68 (KHDRBS1) is 1.29; in experiment [7], -0.162; in [8], 1.03. Besides, the composite Z-score in experiment [1] was 0.0432 (inactive).

For the compound `CCOC(=O)C1=CC[C@@H](c2ccc(OC)cc2)N(S(=O)(=O)c2ccc(C)cc2)[C@H]1CC`, the composite z-score turned out to be 0.894 with Albumin (Bos taurus); 0.164 in experiment [2]; 0.0684 in experiment [3]; 0.579 in experiment [4]; 1.85 in experiment [5]; 0.133 in experiment [6]. For the same compound, the composite z-score was 1.33 with Sam68 (KHDRBS1), -0.483 in experiment [7] and 1.07 in experiment [8]. The composite Z-score in experiment [1] is -0.0608 (inactive).

Turning to `CC(=O)c1ccc(C(O)C2C=CC3C(=O)N(c4ccccc4)C(=O)C3N2Nc2ccc(C(C)C)cc2)cc1` (stereo not given), the composite z-score was found to be 0.0031 with Albumin (Bos taurus); 0.247 in experiment [2]; 0.216 in experiment [3]; 0.666 in [4]; 1.97 in experiment [5]; 0.463 in experiment [6]. The values for the composite z-score (in the experiment with Sam68 (KHDRBS1); in [7]; in experiment [8]) were 1.13, -0.185 and 1.13, respectively. The composite Z-score in experiment [1] is -0.275 (inactive).

With `COC(=O)[C@]1(Cc2ccccc2)N=C(c2ccc(OCCCO)cc2)O[C@@H]1c1ccccc1CN=[N+]=[N-]`, the composite z-score with Albumin (Bos taurus) is -0.847; in [2], 0.0259; in experiment [3], -0.0017; in experiment [4], 0.403; in experiment [5], 1.98; in [6], -0.0103. Besides, the composite z-score came to 0.745 in the experiment on Sam68 (KHDRBS1), 0.214 in experiment [7] and 0.656 in experiment [8]. Moreover, in [1], the composite Z-score is 0.384 (inactive).

With `COCCCNC(=O)[C@@]1(Sc2ccc(C)cc2)CC(=O)N(Cc2ccccc2C(F)(F)F)[C@@H]1c1ccc(CO)cc1I`, the composite z-score is 0.474 with Albumin (Bos taurus); -0.402 in experiment [2]; -0.121 in experiment [3]; 0.175 in experiment [4]; 1.08 in experiment [5]; 0.295 in experiment [6]. For the same compound, the composite z-score in the experiment with Sam68 (KHDRBS1) was 0.188; in experiment [7] it was -1.51; in [8], -0.89. Also, the composite Z-score in [1] is -1.08 (inactive).

Consider `CCCCC(O)C1C=CC2C(=O)N(c3ccccc3)C(=O)C2N1Nc1ccccc1` (stereo not given), for which the composite z-score with Albumin (Bos taurus) was 0.901; in [2] it was 0.0248; in experiment [3], -0.0596; in experiment [4], 0.0784; in [5] it was 2.59; in [6] it was -0.0672. The composite z-score with Sam68 (KHDRBS1) is 0.576; in experiment [7], -1.17; in [8], 0.557. The composite Z-score in experiment [1] was -0.539 (inactive).

`C=CCN1C(=O)[C@]2(O[C@H](CCn3cc([C@H](O)c4ccccc4)nn3)[C@@H]([Si](C)(C)c3ccc(OC)cc3)[C@@H]2C)c2cc(NC(=O)c3ccc(OC)cc3)ccc21`: the composite z-score in the experiment with Albumin (Bos taurus) is 0.55; in [2], -0.0362; in experiment [3], -0.135; in experiment [4], 0.015; in [5] it was 1.02; in experiment [6], -0.182. The composite z-score with Sam68 (KHDRBS1) turned out to be 0.867; in experiment [7], 0.334; in experiment [8] it was 0.543. Besides, in [1], the composite Z-score is 0.24 (inactive).

On to `COc1ccc([Si](C)(C)[C@@H]2[C@@H](CC(=O)N3Cc4ccccc4C[C@H]3CO)O[C@]3(C(=O)N(Cc4cccc(N5CCOC5=O)c4)c4ccccc43)[C@H]2C)cc1`, for which the composite z-score in the experiment with Albumin (Bos taurus) was -0.699; in experiment [2], 0.0016; in [3] it was -0.117; in experiment [4] it was 0.038; in experiment [5], 0.479; in experiment [6] it was 0.333. Besides, the composite z-score in the experiment with Sam68 (KHDRBS1) came out at 1.1; in [7], 1.32; in experiment [8], 0.844. Further, the composite Z-score in [1] is 0.844 (inactive).

As to `COC(=O)[C@@]1(Cc2ccc(F)cc2)[C@H]2c3cc(C(=O)N4CCCC4)n(CCc4ccccn4)c3C[C@H]2CN1C(=O)c1ccccc1`, the composite z-score was determined as 0.634 with Albumin (Bos taurus); 0.0488 in [2]; 0.186 in experiment [3]; 0.852 in experiment [4]; 2.13 in experiment [5]; 0.233 in experiment [6]. For the same compound, the composite z-score with Sam68 (KHDRBS1) is 0.0315; in experiment [7] it was -0.163; in experiment [8] it was 0.222. Moreover, the composite Z-score in experiment [1] is 0.191 (inactive).

With `COC(=O)[C@@]1(Cc2ccc(F)cc2)[C@H]2c3cc(C(=O)N(C)C)n(C)c3C[C@H]2CN1C(=O)c1ccccc1`, the composite z-score with Albumin (Bos taurus) came to 0.637; in experiment [2], 0.224; in [3], 0.352; in [4], 0.777; in [5], 1.37; in experiment [6], 0.33. Moreover, the composite z-score in the experiment with Sam68 (KHDRBS1) was -0.333; in experiment [7], -0.401; in experiment [8], 0.768. Also, the composite Z-score in experiment [1] is 0.343 (inactive).

Take `CCCCC(O)C1C=CC2C(=O)N(c3ccccc3)C(=O)C2N1Nc1ccc([N+](=O)[O-])cc1` (stereo not given): the composite z-score in the experiment with Albumin (Bos taurus) is 0.894; in experiment [2], 0.27; in experiment [3] it was -0.148; in experiment [4], 0.583; in [5], 2.61; in [6], 0.738. Further, the composite z-score was 1.3 with Sam68 (KHDRBS1), -0.0818 in experiment [7] and 1.02 in [8]. Besides, the composite Z-score in [1] is 0.312 (inactive).

For the compound `COC(=O)C(CC#Cc1ccc2c(c1)[C@]1(C(=O)N2)[C@H](C(=O)N2CCc3cc(OC)c(OC)cc3C2)[C@H]2C(=O)O[C@H](c3ccccc3)[C@H](c3ccccc3)N2[C@@H]1c1ccccc1OCCO)C(=O)OC`, the composite z-score with Albumin (Bos taurus) was 0.27; in experiment [2], 0.0793; in experiment [3], -0.135; in [4], 0.59; in experiment [5], 2.3; in experiment [6], -0.461. The figures for the composite z-score (in the experiment with Sam68 (KHDRBS1); in experiment [7]; in experiment [8]) were 1.3, 0.463 and 1.14, respectively. Moreover, the composite Z-score in [1] was 0.112 (inactive).
